# LASV entry inh – Lassa virus entry inhibition. Lassa virus pseudotype entry inhibition, cell reporter. Potency, µM (highest dose often 37.9 µM), inactives show at the highest dose activity change, negative = inhibition, actives largely listed as inhibitors. actives 1.2% (n = 300,000). AID 540256; calls by dose curve; tested in HEK293 cells; also: potency is read from the fitted curve at half-maximal effect; % is scaled to controls: 0 for no effect and ±100 for the full control effect; nearly all actives have a fitted effect of over 50% in size
# HCV inh – HCV inhibition | Potency, µM (top dose mostly 41.8 µM), for the others: at the top dose activity change, negative = inhibition, actives largely listed as inhibitors | actives 3.4% (n = 340,000) | Huh7.5.1 HCVcc-Cre infection, luciferase reporter, 44 h; also: potency is read from the fitted curve at half-maximal effect; % is scaled to controls: 0 for no effect and ±100 for the full control effect
#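 A cell-based infection assay in which seeded cells (1,000 per well) receive test compound after 4 h, are inoculated with HCVcc-Cre at approximately 0.5 moi, and are incubated 44 h before luminescence detection.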
# MARV entry inh – blocks Marburg virus binding to or entry into cells. Marburg virus pseudotyped entry inhibition, cell reporter. Potency, µM (highest dose often 37.8 µM), without a hit: at the top dose activity change, negative = inhibition, hits mostly inhibitors. actives 1.8% (n = 300,000). AID 540276; calls by dose curve; tested in HEK293 cells; also: potency is read from the fitted curve at half-maximal effect; % is scaled to controls: 0 for no effect and ±100 for the full control effect
# CHX counter – counter-screen hit for Shiga toxin inhibitors, cycloheximide | cell reporter, cycloheximide protein synthesis inhibition counterscreen | max response, % | actives 12% (n = 300,000); in the data active = max response mostly above about 13%, no sharp cut-off; inactive = mostly below about 14%; also: read at 38.3 µM for the half of the compounds with a filed dose; 0% is about no effect
# FMDV inh – antivirals against foot and mouth disease virus; FMDV antiviral cell-based qHTS; AID 1159524; actives 1.2% (n = 410,000); Potency, µM (highest dose often 57.9 µM), without a hit: at the highest dose activity change, negative = inhibition, usual class: inhibitors; calls by dose curve; tested in HEK293T cells; also: read-out not given here; potency is read from the fitted curve at half-maximal effect; % is scaled to controls: 0 for no effect and ±100 for the full control effect; nearly all actives have a fitted effect of over 45% in size
# Shiga inhibitor – Shiga toxin inhibition; Vero cells, Shiga toxin protein synthesis inhibition reporter; inhibition, % at 38.7 µM; actives 9.2% (n = 290,000); AID 2315; in the data active = inhibition mostly above about 28%, no sharp cut-off; inactive = mostly below about 43%; also: 0% is about no effect
# HCV inh confirm – HCV inhibition, cherry-pick confirmation. shares compounds with HCV inh. HCVcc-Cre infectious virus cell assay, luciferase, inhibition. Potency, µM (top dose mostly 41.8 µM), for the others: top-dose activity, negative = inhibition, usual class: inhibitors. actives 78% (n = 640). AID 720575; also: potency is read from the fitted curve at half-maximal effect; nearly all actives have a fitted effect of over 80% in size
# HCV host tox – counter-screen for HCV inhibitors: host cell cytotoxicity; Potency, µM (titrated, usually from 41.8 µM), for the others: top-dose activity change, negative = cytotoxicity, most hits filed as inhibitors; actives 22% (n = 640); shares compounds with HCV inh; HCV host cell line cytotoxicity counterscreen;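 also: potency is read from the fitted curve at half-maximal effect; 44 h compound exposure; % is scaled to controls: 0 for no effect and ±100 for the full control effect; nearly all actives have a fitted effect of over 55% in size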
# The depositor's hits bear a star; ? = inconclusive; / = not tested or not shown; [ ] = another dose, or the depositor's remark. Compounds with a hit are over-represented: about 13% of the library has one in this group of screens. Unless noted, calls follow the shape of the dose curve; as a rule, active = well fitted curve in the direction sought with a large enough effect; inconclusive = small, poorly fitted or top-dose-only effect, or another doubt; inactive = no such curve, though single readings can be large; an effect the other way counts as inactive or inconclusive.
SMILES,LASV entry inh,HCV inh,MARV entry inh,CHX counter,FMDV inh,Shiga inhibitor,HCV inh confirm,HCV host tox
CCc1nc2ccccc2nc1N1CCN(S(=O)(=O)c2ccccc2)CC1,?,5.2%,?,-2.2,?,-4.0,/,/
O=C(c1ccc(S(=O)(=O)N2CCCC2)cc1)N(c1ccccc1)C1C=CS(=O)(=O)C1 (configuration not stated),24.3%,14.0%,19.4%,-0.5,-18.8%,-12.1,/,/
Cc1cnc(NC(=O)C2CC(=O)N(c3cccc(Cl)c3)C2)s1 (configuration not stated),/,3.16µM*,/,-3.0,-13.5%,-7.8,8.87µM*,3.53µM*
COc1cc(C(=S)N2CCCC2)cc(OC)c1OS(=O)(=O)c1ccc(NC(C)=O)cc1,?,-26.5%,6.6%,-3.1,-16.4%,2.7,/,/
COC(=O)c1cc2c(C)cc3ccc(C)cn3c-2c1C(=O)OC,-12.8%,3.98µM*,1.2%,0.5,0.0%,-15.9,11.2µM*,43.3%
O=C(NCc1cccnc1)c1sc2cc(Cl)ccc2c1Cl,17.3%,-2.1%,-3.0%,0.4,-16.9%,-19.9,/,/
CCN1CCN(C(c2cccc(OC)c2OC)c2nnnn2Cc2ccco2)CC1 (configuration not stated),3.0%,-8.9%,0.4%[46.1 µM],-2.5,-8.1%,-6.7,/,/
C/C(=N/Nc1nc(-c2ccccc2)cc(-c2ccc(F)cc2)n1)c1cccc(N)c1,?,8.91µM*,-6.6%,15.6,7.6%,8.8,14.1µM*,?
CCOC(=O)N1CCN(c2nc(-c3cccs3)nc3ccccc23)CC1,?,?,?,1.7,-20.2%,-2.6,/,/
Nc1ccccc1C#Cc1ccc([N+](=O)[O-])cc1,?,?,?,/,39.9%,/,1.77µM*,8.9%
Cc1ccc(CN(Cc2ccccc2)C(=S)Nc2ccccc2C)o1,?,3.16µM*,-2.2%[46.1 µM],1.0,-11.4%,-4.5,-23.5%,35.7%
COc1cc(/C=N/O)cc(Br)c1OC,-0.7%,-25.8%,0.2%,-3.4,-14.8%,-3.9,/,/
Cc1nc(SC(C(N)=O)c2ccccc2)c(C#N)c(C)c1C (configuration not stated),13.5%,?,?,-1.8,-3.9%,-9.3,/,/
O=c1[nH]c(CSc2nnc(-c3ccco3)n2-c2ccccc2)nc2sc3c(c12)CCC3,/,/,/,-4.3,/,-4.2,/,/
Cc1cc(/C=C(\C#N)C(=O)Nc2ccccc2)c(C)n1-c1ccc2c(c1)OCO2,?,?,?,41.1*,-6.8%,43.5*,17.7µM*,-12.7%
O=[N+]([O-])c1cc2c(cc1[N+](=O)[O-])OCCOCCOCCOCCO2,-42.3%,6.31µM*,-11.1%,-3.7,-18.0%,12.0,?,-15.2%
CC(CCc1ccccc1)NC(=O)CN(C)Cc1ccc(F)cc1 (configuration not stated),?,-20.6%,?,-2.1,-16.0%,1.0,/,/
Nc1nc(Cl)cc(N2CCC(c3cc(-c4ccc(Cl)cc4)n[nH]3)CC2)n1,6.51µM*,3.98µM*,?,-1.2,15.8µM*,-13.5,11.2µM*,?
O=C(CCN1C(=O)/C(=C/c2ccccc2Cl)SC1=S)N1CCCC1,0.3%,?,-15.3%[46.1 µM],7.0,?,1.9,/,/
COc1cc(OC)c(N(C)S(=O)(=O)c2cccc(C(=O)NC3=NCCS3)c2)cc1Cl,-24.1%,?,?,-2.5,-2.9%,8.4,/,/
CCn1nc(/C=C/c2ccccc2)nc2c(=O)n(C)c(=O)nc1-2,7.94µM*,2.51µM*,0.708µM*,11.1,2.51µM*,28.6,5.6µM*,7.05µM*
COC(=O)c1sc(NC(=O)/C=C/c2ccccc2Cl)nc1C,9.7%[46.1 µM],5.62µM*,?,12.6,13.5%,43.3,?,1.2%
COc1ccc(-c2cc(N3C(=O)Nc4ccccc4N3O)n[nH]2)cc1,-10.1%,-9.2%,-7.3%,6.6,-15.4%,-12.9,/,/
CC1CCCCN1C(=S)NC(=O)c1ccco1 (configuration not stated),-1.1%,10.0%,8.8%,/,1.1%,/,/,/
CCCCNC(=O)c1cc2c(=O)n(CC)c3ccccc3c2s1,?,?,-10.6%,-7.4,8.5%,-4.0,/,/
SMILES,LASV entry inh,HCV inh,MARV entry inh,CHX counter,FMDV inh,Shiga inhibitor,HCV inh confirm,HCV host tox
CCOc1ccccc1OCC(=O)OCC(=O)c1c(N)n(CC(C)C)c(=O)n(C)c1=O,/,?,/,/,?,/,?,-90.5%
CCC(=O)c1cc2c(cc1NC(=O)c1ccccc1)OCCO2,-10.5%,3.98µM*,3.4%,1.0,/,-2.4,3.96µM*,28.4%
COc1cc2c(cc1OC)C(C)N(C(=O)[C@@H](NC(=O)c1ccccc1)C(C)C)CC2 (some centres not stated),?,1.41µM*,?,-5.1,-18.9%,-2.9,?,5.6%
CCOc1cc(NC(=S)NCC2CCCO2)c(OCC)cc1NC(=O)c1ccccc1 (configuration not stated),-0.7%,8.91µM*,-16.7%,-2.9,3.1%,8.2,?,31.8%
Cc1ccc(C)c(NC(=O)c2ccc(N(C)S(C)(=O)=O)cc2)c1,21.4%,5.2%,6.4%,2.0,-7.3%,8.4,/,/
C=CCSc1nc2ccccc2c(=O)[nH]1,/,5.1%,/,-1.4,9.0%,-8.5,/,/
CCOC(=O)C(=CNc1ccc(S(N)(=O)=O)cc1)C(=O)OCC,?,-27.8%,-22.2%[46.1 µM],-2.9,-21.8%,-4.4,/,/
COc1ccccc1NC(=O)c1ccc(NC(=O)c2cc3c(s2)CCC3)cc1,-25.1%,8.91µM*,?,-8.4,?,-10.1,8.87µM*,17.0%
ON=C1c2cc(OCCN3CCCCC3)ccc2-c2ccc(OCCN3CCCCC3)cc21,?,3.16µM*,3.16µM*,10.2,-10.3%,14.2,?,-12.2%
CC1Oc2ccccc2OC1C(=O)Nc1ccccn1 (configuration not stated),-13.2%,-0.6%,?,-1.1,-6.9%,-1.5,/,/
FC(F)(F)c1nc(-c2cccs2)ncc1-c1nnnn1-c1ccc(Cl)cc1,16.4µM*,5.01µM*,?,-2.1,11.2µM*,2.8,6.28µM*,-94.3%
O=C1NC(=O)N(C2CCCCC2)CC1Br (configuration not stated),16.6%[46.1 µM],23.7%,-3.8%[46.1 µM],/,-19.0%,/,/,/
Cc1[nH]n(-c2nc(-c3ccc(Cl)cc3)cs2)c(=O)c1N=Nc1ccc(O)cc1,11.2µM*,1.78µM*,?,7.6,7.94µM*,22.5,14.1µM*,-98.7%
CN(C)S(=O)(=O)N1CCC(Oc2cccc(C(=O)NC3CCCCCC3)c2)CC1,?,2.82µM*,?,-1.8,?,17.5,4.45µM*,7.91µM*

# Screens as filed in PubChem.
